These results are taken from publication PMC8384837, “Expanding the binding specificity for RNA recognition by a PUF domain”.

Where a chain is given by its changes, count along the chain named.

What all share (experiment): yeast three-hybrid, YBZ-1, SC-Leu-His + 0.5 mM 3-AT, 4 days
What all share (settings): tags: N-Gal4 AD-HA kept; label: inside an RPR1-promoter hybrid RNA with tandem MS2 sites; ssRNA

Assay [1] deals with PUM1 PUF domain R2-LFL (Homo sapiens, UniProt Q14671 828-1176, N899L;Y900F;Q903L). An outline of the steps: (§1)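 Pumilio-1 PUF domain libraries, randomized at the three base-contacting residues of each repeat, were co-expressed with matching RNA elements from a centromeric plasmid in strain YBZ-1, which carries a LexA–MS2 coat fusion and a HIS3 reporter. Transformants grew for four days on SC-Leu (input) or on SC-Leu-His + 0.5 mM 3-AT (selection), and the repeat regions were PCR-amplified and Illumina-sequenced. The interaction score is the log change in variant frequency from input to selection. That logarithm is base 2, with a pseudocount of 1 where a variant was absent.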

Assay [2] concerns the target PUM1 PUF domain R8-RYV (Homo sapiens, UniProt Q14671 828-1176, N1122R;Q1126V). Put shortly: as §1
Assay [3] concerns the target PUM1 PUF domain R8-PYY (Homo sapiens, UniProt Q14671 828-1176, N1122P;Q1126Y). Put shortly:
as §1

In assay [4] the target is PUM1 PUF domain R5-SKN (Homo sapiens, UniProt Q14671 828-1176, C1007S;R1008K;Q1011N). An outline of the steps: as §1
For assay [5], the target named is PUM1 PUF domain R3-RSV (Homo sapiens, UniProt Q14671 828-1176, C935R;R936S;Q939V). An outline of the steps: as §1
Assay [6] has as its target T1, PUM1 PUF domain R6-FWT (Homo sapiens, UniProt Q14671 828-1176, N1043F;Y1044W;Q1047T).
T1 sequence: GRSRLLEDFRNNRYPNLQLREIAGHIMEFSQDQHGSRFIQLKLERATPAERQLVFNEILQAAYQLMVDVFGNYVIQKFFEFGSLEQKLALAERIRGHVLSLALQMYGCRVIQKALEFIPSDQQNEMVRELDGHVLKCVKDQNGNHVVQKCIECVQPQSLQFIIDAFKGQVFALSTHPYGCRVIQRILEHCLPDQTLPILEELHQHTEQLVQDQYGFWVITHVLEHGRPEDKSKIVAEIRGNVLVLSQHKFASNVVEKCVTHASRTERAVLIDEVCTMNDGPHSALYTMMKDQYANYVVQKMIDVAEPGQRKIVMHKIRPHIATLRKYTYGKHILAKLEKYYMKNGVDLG
An outline of the steps: as §1

For assay [7], the target named is PUM1 PUF domain R4-EHI (Homo sapiens, UniProt Q14671 828-1176, N971E;Q975I). An outline of the steps: as §1
The target in assay [8] is T2, PUM1 PUF domain R6-VFH (Homo sapiens, UniProt Q14671 828-1176, N1043V;Y1044F;Q1047H).
T2 sequence: T1 sequence with F216V, W217F, T220H
An outline of the steps:
as §1

The target in assay [9] is T3, PUM1 PUF domain R6-LWE (Homo sapiens, UniProt Q14671 828-1176, N1043L;Y1044W;Q1047E).
T3 sequence: T1 sequence with F216L, T220E
An outline of the steps: as §1

Assay [10] addresses PUM1 PUF domain R5-GTR (Homo sapiens, UniProt Q14671 828-1176, C1007G;R1008T;Q1011R). An outline of the steps: as §1

With “GGCUAGAACUAGUGGAUCCCCCGGCGCCCGGCGGCUCGAGCCCGGGUAAGUGUAAAAAGUCUGCAUGCCGCCGGGCGCCAUGCCUGCAGGUCGACUCUAGAAAACAUG”, the binding signal in assay [1] is 5.51 log2 enrichment (interaction score).

With “GGCUAGAACUAGUGGAUCCCCCGGCGCCCGGCGGCUCGAGCCCGGGUAAGCGUAAAUAGUCUGCAUGCCGCCGGGCGCCAUGCCUGCAGGUCGACUCUAGAAAACAUG”, the results for the binding signal in assay [2] and in assay [3] were 6.01 log2 enrichment (interaction score) and 3.73 log2 enrichment (interaction score), respectively. With “GGCUAGAACUAGUGGAUCCCCCGGCGCCCGGCGGCUCGAGCCCGGGUAAGUGUUAAUAGUCUGCAUGCCGCCGGGCGCCAUGCCUGCAGGUCGACUCUAGAAAACAUG”, the binding signal in [4] is 2.59 log2 enrichment (interaction score). In the case of “GGCUAGAACUAGUGGAUCCCCCGGCGCCCGGCGGCUCGAGCCCGGGUAAGUGUAAUUAGUCUGCAUGCCGCCGGGCGCCAUGCCUGCAGGUCGACUCUAGAAAACAUG”, the binding signal in assay [5] was 3.06 log2 enrichment (interaction score).

With “GGCUAGAACUAGUGGAUCCCCCGGCGCCCGGCGGCUCGAGCCCGGGUAAGUGUAAAUAGUCUGCAUGCCGCCGGGCGCCAUGCCUGCAGGUCGACUCUAGAAAACAUG”, the binding signal was 4.41 log2 enrichment (interaction score) in assay [6], 4.92 log2 enrichment (interaction score) in assay [2], 3.46 log2 enrichment (interaction score) in assay [7] and 2.84 log2 enrichment (interaction score) in assay [3]. Turning to “GGCUAGAACUAGUGGAUCCCCCGGCGCCCGGCGGCUCGAGCCCGGGUAAGUGAAAAUAGUCUGCAUGCCGCCGGGCGCCAUGCCUGCAGGUCGACUCUAGAAAACAUG”, the binding signal in assay [8] was 3.39 log2 enrichment (interaction score); in assay [9] it was 3.79 log2 enrichment (interaction score).

As to “GGCUAGAACUAGUGGAUCCCCCGGCGCCCGGCGGCUCGAGCCCGGGUAAGUGUCAAUAGUCUGCAUGCCGCCGGGCGCCAUGCCUGCAGGUCGACUCUAGAAAACAUG”, the binding signal is 4.92 log2 enrichment (interaction score) in assay [10] and 1.73 log2 enrichment (interaction score) in assay [4].
